# According to the supplement of paper PMC10105736:
# A number with no mark means an inactive call.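 The calls were made as follows: active = MAPPIT score above the 99th percentile of random reference set scores in the same batch; inactive = at or below it.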
# B1: SNRPG (protein)
# chain: MSKAHPPEVKKYMDKRMMLKLNGGRAVTGILRGFDPFMNVVLDDTVEECKDNTKNNIGMVVIRGNSIVMVEALDRV
# B2: Rab26 (protein)
# chain: MASTAVGLGGGEGDPGAGGPPAGSAHPDDASSMSDDVFEDAETTQARIEELRRRPFGDGSYNPPAAPASVSASITTTTTQQQQQHHNPSHHHQSSHHQPSHHHHHHHHSQLSLTGSHHYHDDAIMAPVQRSATGYPGYRPSREAMQMYAYGTDDYDDDYNDGWRSYRYDEVDMHPAPSNAHQQPFDDTVNHKTILLGDSGVGKTSFLVKYNTGEFRLGSFSATVGIALTNKVVVVDGTRVKLQIWDTAGQERFRSVTHAYYRDAHALLLLYDVTNKTTYDNIRAWLGEIREYAQEDVVIVLIGNKADCSGSERQVKREDGERLGREHNVPFMETSAKTGLNVELSFTAVARQLKSRGYEHGDDGKFNVHDFVRDNTKARSVCAQCRNM
# B3: CycG (protein)
# chain: MSVPVRYSSAAAEYAAEVDCELESTLQQQQQLHLQQQYEQYQHYQYQREQDIAYYCQLQAARQQEQLMQQRTSMSSSVMPGLALPQDHQDHPAALLNGPHNNNIGLAMDAHSINAILVDDEQPSTSAQAAAAAAASAGGSAGAGSGSGLGGAIGGGKLANGINRNAEMPTDWMRIADEGRYGTPGAAGLEYQKYEQQQQLEDLAESEAGAVGGASNNNGESSSSLKKLEDQLHALTSDELYETLKEYDVLQDKFHTVLLLPKESRREVTAGGRDGSAYVLRCLKMWYELPSDVLFSAMSLVDRFLDRMAVKPKHMACMSVASFHLAIKQLDLKPIPAEDLVTISQCGCTAGDLERMAGVIANKLGVQMGHAPITSVSYLRIYYALFRNLAKEIGGDFFKFYQQLIKLEELENRLEILMCDVKTTVITPSTLALVLICLHLDFHIKESYTRGSPELKHVFEYILFLQQYMRIPDRVFTCGFSIVSGILSHYNGQNKAPYKQRLVWKLSSRTLRVLRPINRFSSDLPTIEEGIPNALDDGLRSRTESISSEEEEDWPTSPIIPIFEQC
# B4: mod(mdg4) (protein)
# chain: MADDEQFSLCWNNFNTNLSAGFHESLCRGDLVDVSLAAEGQIVKAHRLVLSVCSPFFRKMFTQMPSNTHAIVFLNNVSHSALKDLIQFMYCGEVNVKQDALPAFISTAESLQIKGLTDNDPAPQPPQESSPPPAAPHVQQQQIPAQRVQRQQPRASARYKIETVDDGLGDEKQSTTQIVIQTTAAPQATIVQQQQPQQAAQQIQSQQLQTGTTTTATLVSTNKRSAQRSSLTPASSSAGVKRSKTSTSANVMDPLDSTTETGATTTAQLVPQQITVQTSVVSAAEAKLHQQSPQQVRQEEAEYIDLPMELPTKSEPDYSEDHGDAAGDAEGTYVEDDTYGDMRYDDSYFTENEDAGNQTAANTSGGGVTATTSKAVVKQQSQNYSESSFVDTSGDQGNTEAQAATSASATKIPPRKRGRPKTKVEDQTPKPKLLEKLQAATLNEEASEPAVYASTTKGGVKLIFNGHLFKFSFRKADYSVFQCCYREHGEECKVRVVCDQKRVFPYEGEHVHFMQASDKSCLPSQFMPGESGVISSLSPSKELLMKNTTKLEEADDKEDEDFEEFEIQEIDEIELDEPEKTPAKEEEVDPNDFREKIKRRLQKALQNKKK
# What was measured:
# Experiment in all cases: MAPPIT interaction score (arbitrary units); higher = stronger binary interaction signal, active = hit call of the paper
# [1] = target: CG12470; conditions: MAPPIT configuration: N-N; pair source set: Finley_Y2H
# [2] = target: CG12863; conditions: MAPPIT configuration: N-N; pair source set: Curagen_high_conf
# [3] = target: CG12307; conditions: MAPPIT configuration: N-C; pair source set: screen_3
# [4] = target: CG5151; conditions: MAPPIT configuration: N-N; pair source set: Curagen_high_conf
# [5] = target: Npl4; conditions: MAPPIT configuration: N-N; pair source set: Finley_Y2H
# [6] = target: PAN3; conditions: MAPPIT configuration: N-N; pair source set: Finley_Y2H
# [7] = target: Sxl; conditions: MAPPIT configuration: N-N; pair source set: Finley_Y2H
# [8] = target: mxt; conditions: MAPPIT configuration: N-N; pair source set: screen_1
# [9] = target: CG12607; conditions: MAPPIT configuration: N-N; pair source set: Curagen_high_conf
# [10] = target: CG17612; conditions: MAPPIT configuration: N-C; pair source set: screen_4
# [11] = target: CG30195; conditions: MAPPIT configuration: N-N; pair source set: DPIM
# [12] = target: Cp190; conditions: MAPPIT configuration: N-C; pair source set: Lit-BM-16
# [13] = target: Cpr72Ea; conditions: MAPPIT configuration: N-N; pair source set: Lit-BS-16
# [14] = target: Trl; conditions: MAPPIT configuration: N-N; pair source set: Finley_Y2H
# [15] = target: Ubc6
# [16] = target: Zasp52; conditions: MAPPIT configuration: N-N
# [17] = target: fl(2)d; conditions: MAPPIT configuration: N-N; pair source set: screen_2
# [18] = target: su(Hw); conditions: pair source set: Lit-BM-16
# 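Also: HEK293T cells with Epo stimulation, STAT-responsive firefly luciferase reporter, fold induction versus unstimulated cells divided by the larger fold induction of two negative controls lacking either bait or prey.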
binder,measurement,setting,value
B1,MAPPIT interaction score,[1],2.32
B2,MAPPIT interaction score,[2],1.43
B3,MAPPIT interaction score,[3],0.375
same,MAPPIT interaction score,[4],0.112
same,MAPPIT interaction score,[5],3.83 (active)
same,MAPPIT interaction score,[6],0.781
same,MAPPIT interaction score,[7],1.86
same,MAPPIT interaction score,[8],-0.277
B4,MAPPIT interaction score,[9],0.232
same,MAPPIT interaction score,[10],4.86 (active)
same,MAPPIT interaction score,[11],2.59 (active)
same,MAPPIT interaction score,[12],1.09
same,MAPPIT interaction score,[13],-2.84
same,MAPPIT interaction score,[14],-0.456
same,MAPPIT interaction score,"[15]; MAPPIT configuration: N-C, pair source set: screen_3",3.96 (active)
same,MAPPIT interaction score,"[15]; MAPPIT configuration: N-N, pair source set: screen_2",5.53 (active)
same,MAPPIT interaction score,[16]; pair source set: Curagen_low_conf,0.192
same,MAPPIT interaction score,[16]; pair source set: Lit-BS-16,-0.533
same,MAPPIT interaction score,[17],-0.311
same,MAPPIT interaction score,[18]; MAPPIT configuration: N-C,0.885
same,MAPPIT interaction score,[18]; MAPPIT configuration: N-N,0.105
